{
  "source": "PubChem BioAssay (NCI)",
  "note": "This is part of a sample that, as a whole, favours compounds with a hit. Of some 83,000 tested, about 20% had one in any assay.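 How to read the values: 0–100, growth inhibition (40 = 60% inhibited); 0, no net growth; -100 to 0, cell death (-40 = 40% of starting cells died; -100 = all dead).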 Activity calls are given as the source filed them. How the source made its calls: active means growth percent below 10; inactive means the rest.",
  "data": [
    {"system": "HL-60(TB) leukemia", "experiment": "NCI-60 one-dose screen, 48 h (100 = growth as untreated, 0 = no growth, -100 = all killed)", "details": "10 µM unless noted", "values": [
      {"smiles": "COc1ccc(C2CC(c3ccc4c(c3)OCO4)=NN2C=O)cc1", "note": "(stereo not given)", "growth": "106% (inactive)"},
      {"smiles": "COc1cc(/C=N/NC(=O)c2cnn3c2NC(c2ccccc2)C3)ccc1Oc1ccccc1", "note": "(stereo not given)", "growth": "14.3% (inactive)"},
      {"smiles": "CCOC(=O)c1c(C)c2c(n1Cc1ccccc1)CSCC2=O", "growth": "13.3% [100 µM] (inactive)"},
      {"smiles": "CCOC(=O)CN(c1sc(C)c(C)c1C(=O)OCC)S(=O)(=O)c1ccc(C)cc1", "growth": "94.2% (inactive)"},
      {"smiles": "COc1ccc(OC)c(CCn2cncc2-c2c[nH]c3ccccc23)c1", "growth": "80.8% (inactive)"},
      {"smiles": "COC(=O)c1[nH]nc(OC)c1C1(C(C#N)c2nc3ccccc3s2)CCCc2ccccc21", "note": "(stereo not given)", "growth": "79.8% (inactive)"},
      {"smiles": "COc1cc(N)c2nccc(C)c2c1OC", "growth": "96.2% (inactive)"},
      {"smiles": "CC(C)CC(NC(=O)CN(Cc1ccccc1)S(C)(=O)=O)C(=O)O", "note": "(stereo not given)", "growth": "94.8% (inactive)"},
      {"smiles": "CCN(CC)CCCOc1cccc2c1C(=O)c1cccc(OCCCN(CC)CC)c1C2=O", "growth": "30.3% (inactive)"},
      {"smiles": "COc1cnc2c(c1)C(=O)c1c-2n(CCCN2CCCC2)c(=O)c2cc(Cl)ccc12", "growth": "27.9% (inactive)"},
      {"smiles": "Cc1ccccc1NC(=O)Cn1cc(CN2CCN(c3ccnc4cc(Cl)ccc34)CC2)nn1", "growth": "22.2% (inactive)"},
      {"smiles": "C#CCOc1ccc2nc(CCl)c(Cl)c(Nc3cccc(C(F)(F)F)c3)c2c1", "growth": "56.1% (inactive)"},
      {"smiles": "CC(O)(CO)c1ccccc1", "note": "(stereo not given)", "growth": "116% (inactive)"},
      {"smiles": "COc1ccc2c(c1)c(-c1nc(-c3c[nH]c4ncccc34)cs1)cn2C", "growth": "63.5% (inactive)"},
      {"smiles": "C#Cc1cccc(NC(=O)Nc2cccc(N=C=S)c2)c1", "growth": "98.7% [8.25 µM] (inactive)"},
      {"smiles": "C=C1C(=O)O[C@H]2[C@H]1CC/C(COC(=O)c1cn(C)c3ccccc13)=C\\CC[C@@]1(C)O[C@@H]21", "growth": "2.98% (active)"},
      {"smiles": "CCOC(=O)c1c(C)nc2ccccc2c1/C=C/c1ccccc1", "growth": "81.8% (inactive)"},
      {"smiles": "Cc1ccc(/C=C2\\CN(C(=O)CCN3CCC(=NO)CC3)C/C(=C\\c3ccc(C)cc3)C2=O)cc1", "growth": "-11.3% (active)"},
      {"smiles": "CCOC(=O)c1ccc2c(c1)c1c(C)c3cccnc3c(C)c1n2C", "growth": "77.4% (inactive)"},
      {"smiles": "CC1(C)CCC(=NNC(N)=S)CC1", "growth": "109% (inactive)"},
      {"smiles": "C=CCOc1ccc(/C=C2\\SC(=S)N(CCc3ccc(O)cc3)C2=O)cc1", "growth": "38.9% (inactive)"},
      {"smiles": "C/C(=C(/c1ccc(O)cc1)c1ccc(OCCN2CCCC2)cc1)c1ccccc1", "growth": "45.1% (inactive)"},
      {"smiles": "Cc1ccc(N2C(=O)C=CC2=O)cc1", "growth": "63.2% (inactive)"},
      {"smiles": "CC[C@H](C)[C@H](N)C(=O)O", "growth": "115% (inactive)"},
      {"smiles": "CCCCCCCCCCCCCCCCCN", "growth": "95.9% (inactive)"},
      {"smiles": "CC(=O)c1ccc2c(c1)CCc1ccccc1-2", "growth": "126% (inactive)"},
      {"smiles": "c1cc2ccc3cc2cc1CNCCN1CCNCc2ccc4ccc(cc4c2)CNCCN(CCNC3)CCNCc2ccc3ccc(cc3c2)CNCC1", "growth": "-38.7% (active)"},
      {"smiles": "O=C1Nc2ccccc2/C1=C/C(=N/c1nnc(-c2ccc(Cl)cc2)s1)c1ccccc1", "growth": "-31.8% (active)"},
      {"smiles": "Fc1ccc(-c2ccnc3nc(-c4ccncc4)nn23)cc1", "growth": "96.5% (inactive)"},
      {"smiles": "C=CCn1c(SCC(=O)Nc2ccc(C(=O)/C=C/c3cc(OC)c(OC)c(OC)c3)cc2)nnc1-c1ccc(Cl)cc1", "growth": "12.3% (inactive)"},
      {"smiles": "N#Cc1c(-c2ccccc2)cc(-c2ccccc2)n(CCCCC(=O)NO)c1=O", "growth": "11% (inactive)"},
      {"smiles": "Cc1ccc(NC(=O)Nc2nc3ccccc3s2)cc1NC(=O)Nc1nc2ccccc2s1", "growth": "106% (inactive)"},
      {"smiles": "Clc1ccc(/C=N\\N=C\\c2ccc(Cl)c(Cl)c2)cc1Cl", "growth": "135% (inactive)"},
      {"smiles": "N[C@H](CS)C(=O)O", "growth": "109% (inactive)"},
      {"smiles": "Cc1nn(-c2ccccc2)c(-n2ccnc2)c1/C=N/Nc1nc(-c2ccc(Cl)c(Cl)c2)cs1", "growth": "76.6% (inactive)"},
      {"smiles": "CCc1nn2c(-c3ccc(Cl)cc3C)c(-c3cc(OC)c(OC)c(OC)c3)nc2s1", "growth": "73.6% (inactive)"},
      {"smiles": "CC(C)(C)c1ccc(NS(=O)(=O)c2ccc3nc(NC(=O)c4cnccn4)[nH]c3c2)cc1", "growth": "-21.9% (active)"},
      {"smiles": "N#CC(C#N)=Cc1cc2ccccc2nc1Oc1ccc(C(F)(F)F)cc1", "growth": "78.4% (inactive)"},
      {"smiles": "C#C[C@@]1(O)[C@@H](CO)O[C@@H](n2cc(Br)c3c(N)ncnc32)[C@@H]1O", "growth": "-62.5% (active)"},
      {"smiles": "Cc1cc(-c2nnc(/C=C/c3ccc4c(c3)OCO4)o2)n[nH]1", "growth": "10.6% (inactive)"}
    ]}
  ]
}
